# Measurements from PubChem BioAssay (Tox21).
# Inconclusive results are not listed. Values without a mark were called inactive. The source made the active and inactive calls. Calls come from the whole dose curve.
# Test: qHTS assay to identify small molecule antagonists of the estrogen receptor alpha (ER-alpha) signaling pathway using the BG1 cell line (AID 743080);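 note: BG1 cells stimulated with 17beta-estradiol alongside compound; nearly all actives have a fitted effect of over 25% in size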
# Settings: BG1Luc4E2 ERE-luciferase antagonist mode, luminescence; series mostly up to 70.3 µM; activity change, negative = inhibition: at the top concentration
# From the text: National Center for Advancing Translational Sciences [NCATS]
# NIH Chemical Genomics Center [NCGC]
# U.S. Environmental Protection Agency [EPA]
# National Institutes of Environmental Health Sciences [NIEHS]
# National Toxicology Program [NTP]
# U.S. Food and Drug Administration [FDA]
# Estrogen receptor (ER), a nuclear hormone receptor, plays an important role in development, metabolic homeostasis and reproduction. Endocrine disrupting chemicals (EDCs) and their interactions with steroid hormone receptors like ER causes disruption of normal endocrine function. Therefore, it is important to understand the effect of environmental chemicals on the ER signaling pathway. To identify ER antagonists, BG1-Luc-4E2 cell line (provided by Dr. Michael Denison from University of California) has been used to screen the Tox21 10K compound library. BG1Luc4E2 cell line endogenously expresses full-length ER-alpha and is stably transfected with a plasmid containing four estrogen responsive elements (ERE) upstream of a luciferase reporter gene.
# Tox21 Assay Protocol Summary:
# BG1-Luc-4E2 cells were cultured in phenol red free assay medium containing 10% charcoal stripped FBS for 5 days before the assay was performed. The cells were dispensed at 4,000 cells/4 uL of assay medium per well into white wall/solid-bottom 1536-well plates using a Multidrop Combi (ThermoFisher Scientific, Waltham, MA) dispenser. The assay plates were incubated at a 37C and 5% CO2 for 24 h, and then 23 nL of compounds dissolved in DMSO, positive controls or DMSO only was transferred to the assay plate using a Pintool station (Kalypsys, San Diego, CA), followed by addition of 1 uL of 17beta-estradiol in assay medium using a Flying Reagent Dispenser (Aurora Discovery, San Diego, CA). After the plates were incubated at 37 C and 5% CO2 for 21.5 h, 1 uL of CellTiter-Fluor reagent (Promega, Madison, WI) of measuring cytotoxicity was added using Flying Reagent Dispenser (FRD) to each well. The assay plates were incubated at 37 C and 5% CO2 for additional 30 min and the fluorescence intensity was quantified by a ViewLux plate reader (PerkinElmer, Shelton, CT). For measuring luciferase reporter gene activity, 4 uL of ONE-Glo reagent (Promega) was added to each plate using an FRD and luminescence was quantified by a ViewLux plate reader after 30 min incubation at room temperature.
# % is set by controls: 0 for no effect and ±100 for the full control effect; potency is the fitted concentration of half-maximal effect.
Structure (SMILES),"activity change, negative = inhibition",Potency
O=C(O)c1cc(I)cc(I)c1I,0.0795% [at 95 µM],
C[N+](C)(C)CC1CO1 (stereo not given),1.25%,
CCC(C)(C)c1ccc(O)c(C(C)(C)CC)c1,,61.1 µM (active)
CC(C)C1(C)N=C(c2ncccc2C(=O)O)NC1=O (stereo not given),-7.83%,
C[N+]1(CCF)[C@@H]2CC[C@H]1CC(OC(=O)C(O)(c1ccccc1)c1ccccc1)C2 (stereo not given in full),6.9%,
CC(=O)OC(c1ccccc1)C(Cl)(Cl)Cl (stereo not given),,68.6 µM (active)
CCCN(CCC)c1c([N+](=O)[O-])cc(C(C)C)cc1[N+](=O)[O-],,inactive
CC(Oc1cc(Cl)c(Cl)cc1Cl)C(=O)O (stereo not given),1.94%,
O=C([O-])c1ccccn1.O=C([O-])c1ccccn1.O=C([O-])c1ccccn1.[Cr+3],-0.0912%,
NP(N)(=O)NC(=O)c1ccc(F)cc1,1.87%,
CCC[N+](CCC)(CCC)CCC,1.77%,
CCOC(=O)NC(O)C(Cl)(Cl)Cl (stereo not given),-10.5%,
COc1cc(CC(C)N)c(OC)cc1Br (stereo not given),,inactive
NNCCO,-1.36%,
CN[C@@H](C)[C@H](O)c1ccccc1,1.46%,
COCc1cnc(C2=NC(C)(C(C)C)C(=O)N2)c(C(=O)O)c1 (stereo not given),1.98%,
C[C@H](N)[C@H](O)c1ccc(O)c(O)c1,1.58%,
Nc1c(Br)cc(Br)c2c1C(=O)c1ccccc1C2=O,9.5% [at 32.5 µM],
COC(=O)C1(O)c2ccccc2-c2ccccc21,0.503%,
Nc1cccc2ccccc12,,inactive

Structure (SMILES),"activity change, negative = inhibition",Potency
CC(C)(C)N(NC(=O)c1ccc(Cl)cc1)C(=O)c1ccccc1,-0.124%,
SCc1ccccc1,25.2% [at 95 µM],
CCC1(CC)C(=O)NC(=O)NC1=O,0.229%,
CCC(C)(C)O,-1.45%,
CCOP(=S)(OCC)SCSc1cc(Cl)ccc1Cl,-4.4%,
CN1CC[C@]23c4c5ccc(O)c4O[C@H]2[C@@H](O)CC[C@H]3[C@H]1C5,4.97%,
O=C1NC(=O)C(=O)C(=O)N1,1.13% [at 95 µM],
CN1C[C@H](C(=O)N[C@]2(C)O[C@@]3(O)[C@@H]4CCCN4C(=O)[C@H](Cc4ccccc4)N3C2=O)C=C2c3cccc4[nH]cc(c34)C[C@H]21,,inactive
CCCSP(=S)(OCC)Oc1ccc(SC)cc1 (stereo not given),-0.115%,
C=CC(=O)OCC,2.11% [at 95 µM],
Clc1ccccc1,0.5%,
C[C@H]1O[C@H](OC2[C@@H](O)[C@@H](O)C(O)[C@H](O)[C@H]2O)[C@@H](N)C[C@@H]1N=C(N)C(=O)O (stereo not given in full),9.58%,
C=C(Cl)Cl,-10.2% [at 95 µM],
CCCCC#N,-4.89%,
CCCCCCCCCCCCCCCl,-6.01% [at 95 µM],
CCCC[N+]1(C)[C@@H]2CC(OC(=O)[C@H](CO)c3ccccc3)C[C@H]1[C@@H]1O[C@@H]12 (stereo not given in full),4.18%,
C1CCNCC1,-0.183% [at 95 µM],
CN1CC[C@]23c4c5ccc(O)c4O[C@H]2[C@@H](O)C=C[C@H]3[C@H]1C5,0.393%,
COC(=O)Cc1ccccc1,11.7%,
CCCC(C)(COC(N)=O)COC(=O)NC(C)C (stereo not given),,inactive
